# Among all 96,000 compounds or so, about 20,000 (21%) were called active. These entries were drawn from the full list. Unmarked numbers belong to inactive results.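 How the source made its calls: active means CYP2C19 inhibition above a set limit at 5 µM in the primary screen (cut at about 50% in these data); inactive means the rest.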
# Molecular target: Cytochrome P450 2C19 (Homo sapiens) (UniProt P33261)
# Test: blockers of cytochrome P450 2C19 activity – biochemical, luminescence, ADME assay, primary screen (AID 778);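 further: plate controls were negative control wells for no effect and 2.5 mM tranylcypromine positive control for full effect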
# Settings: CYP2C19 Supersomes, luciferin-H EGE luminescence, 30 min; at 5 µM; stronger effect = higher value
# Chain of Cytochrome P450 2C19 (Homo sapiens) (P33261 whole entry, looked up): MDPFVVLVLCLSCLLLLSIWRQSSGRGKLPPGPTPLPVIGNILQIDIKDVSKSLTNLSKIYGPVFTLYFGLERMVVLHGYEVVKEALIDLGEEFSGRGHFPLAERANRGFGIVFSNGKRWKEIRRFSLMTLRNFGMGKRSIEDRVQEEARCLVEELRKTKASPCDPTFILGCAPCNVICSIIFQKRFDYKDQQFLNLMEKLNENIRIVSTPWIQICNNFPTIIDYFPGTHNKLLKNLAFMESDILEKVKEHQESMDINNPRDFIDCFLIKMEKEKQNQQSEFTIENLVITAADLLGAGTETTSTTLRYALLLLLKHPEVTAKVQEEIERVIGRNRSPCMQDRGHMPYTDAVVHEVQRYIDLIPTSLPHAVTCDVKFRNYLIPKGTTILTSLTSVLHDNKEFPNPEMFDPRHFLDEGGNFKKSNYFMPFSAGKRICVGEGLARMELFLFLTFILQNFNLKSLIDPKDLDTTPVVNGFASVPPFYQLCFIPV
row,SMILES,inhibition
1,COc1cc(SC)ccc1C(=O)NCCOc1ccccc1Cl,94.9% (active)
2,CCOc1ccc(N=C2SC(C(=O)O)CC(=O)N2C)cc1 (stereo not given),1.7%
3,Cn1c(=O)c2c(nc(SCCNS(=O)(=O)c3ccccc3)n2C)n(C)c1=O,73.3% (active)
4,CC(C)NC(=O)NC(=O)COC(=O)c1ccc(NC(=O)CC#N)cc1,0.7%
5,CCS(=O)(=O)c1ccc2c(c1)N(S(=O)(=O)c1ccccc1)CC(C(=O)O)O2 (stereo not given),0.1%
6,CCC1CCCCN1CCNC(=O)c1[nH]c(C)c(C(C)=O)c1C (stereo not given),2.4%
7,O=C1CSC2=NCN(c3ccccc3)CN12,3.1%
8,COc1ccccc1Nc1ncc(C(C)=O)c(C)n1,1.3%
9,Cc1ncn(C23CC4CC(CC(O)(C4)C2)C3)n1,3.7%
10,CN(C)c1ccnc(Oc2ccc(F)cc2)c1C#N,32.1%
11,COc1ccc(C2C(C(C)=O)=C(O)C(=O)N2c2nccs2)cc1 (stereo not given),-17%
12,O=C(Cc1ccccc1)N/N=C/c1ccc(Cl)cc1Cl,7.9%
13,O=C(CN1C(=O)C2C3C=CC(C3)C2C1=O)NCC1COc2ccccc2O1 (stereo not given),0.4%
14,CCOc1cccc(C(=O)Nc2cnn(Cc3ccccc3)c2)c1,8.6%
15,COc1ccc(-c2nnn(CC(=O)N(CCO)C(C(=O)NC3CCCC3)c3ccc(F)cc3)n2)cc1 (stereo not given),7.8%
16,CCCCCCCCOC1OC(CO)C(O)C(O)C1NC(C)=O (stereo not given),-4.2%
17,c1cnn(-c2cc(N3CCOCC3)ncn2)c1,5.4%
18,CCNC(=O)CN(c1ccc(C)cc1)S(=O)(=O)c1ccc(SC)cc1,75.6% (active)
19,O=C(CN1C(=O)CSc2ncccc21)N1CCOCC1,13%
20,O=S(=O)(c1cccc(-c2nnc(SC(F)F)n2-c2ccccc2)c1)N1CCCCC1,41.6%
21,CCCC(C(=O)n1nc(C)cc1C)C(NS(=O)(=O)c1ccc(C)cc1)c1ccccc1 (stereo not given),43.5%
22,CCc1nnc(NC(=O)CSc2nnc(COc3ccc(C#N)cc3)n2-c2ccccc2)s1,4.5%
23,Cc1ccc(N2C(=O)C3C(c4ccccc4)(C2=O)C3(c2ccccc2)c2ccccc2)cc1 (stereo not given),8.1%
24,COc1cccc(N(CC(=O)N2CCc3ccccc3C2)S(C)(=O)=O)c1,31.3%
25,O=C(NCc1ccccn1)c1cnc2sccn2c1=O,-12.6%

row,SMILES,inhibition
1,COc1ccc(NC(=O)CN2CCN(S(=O)(=O)c3ccc(F)cc3)CC2)cc1Cl,0.5%
2,CC(=O)c1c(N)n(C)c(=O)n(C)c1=O,0.9%
3,CCOc1ccccc1NC(=O)C1CCC(CNc2c(N3CCOCC3)c(=O)c2=O)CC1 (stereo not given),-13.1%
4,O=C(CN1CCSCC1)N/N=C/c1ccc(F)cc1,16.6%
5,COc1ccccc1NC(=S)NC(=O)C(C)C,16.5%
6,Cc1nnc(SCC(=O)N/N=C/c2cn(-c3ccccc3)nc2-c2ccc(F)cc2)n1-c1ccccc1,3.9%
7,O=C1CN(c2nc(-c3ccccc3)c3cc(Br)ccc3n2)c2ccccc2N1,-14.1%
8,Cc1ccc(NC(=O)N2CCC(O)(c3cccnc3)CC2)cc1,2.2%
9,CCCCc1nc2ccccc2c(=O)n1NC(=O)c1c(O)c2cccc3c2n(c1=O)CC3,8%
10,CCOc1ccc(NC(=O)N2CC=C(n3c(=O)[nH]c4ccccc43)CC2)cc1,11.1%
11,CCOC(=O)CSc1nc2c(c(=O)n(C)c(=O)n2C)n1Cc1ccccc1F,63.1% (active)
12,CCOC(=O)c1sc(NC(=O)CCN2CCOCC2)c(C(=O)OCC)c1C,35.2%
13,C=C(C)COc1ccc(-c2n[nH]c(C)c2-c2ccccc2)c(O)c1,33.7%
14,O=C(O)c1ccc(COc2c(F)c(F)cc(F)c2F)o1,-3.2%
15,Cc1ccc(SCCN2C(=O)NC(C)(C)C2=O)cc1,97.8% (active)
16,CC(Oc1ccc(Cl)cc1Cl)C(=O)/C=C/N(C)C (stereo not given),60.1% (active)
17,O=C(NCCc1ccccc1)c1ccc(NC2=NC3CS(=O)(=O)CC3S2)cc1 (stereo not given),5%
18,O=C(COC(=O)C12CC3CC(CC(C3)C1)C2)NCc1ccco1,35.7%
19,CCc1nc(C)cn1S(=O)(=O)c1cc(OC)c(C)cc1C,45.7%
20,Cc1nc2nc(C)c(CCC(=O)N3CCN(c4ccccc4)CC3)c(C)n2n1,7.2%
21,Cc1cc(Oc2ccccc2)nc(N2CCOCC2)n1,94.5% (active)
22,COC(=O)C1=C(C)OC(N)=C(C#N)C1c1cc(OC)ccc1OC (stereo not given),53.3% (active)
23,NNC(=O)C1CCCn2c1nc1sc3c(c1c2=O)CCCC3 (stereo not given),12.4%
24,CC1CCC2(CC1)NC(=O)N(CC(=O)c1cccn1C)C2=O (stereo not given),9.9%
25,Cc1ccc(NC(=S)N/N=C2/CCCc3c(C)cc(C)cc32)cc1,-4.5%

row,SMILES,inhibition
1,CCC(=O)Oc1cccc(C(=O)Nc2ccc(-c3nnc(-c4ccco4)o3)cc2)c1,48.6%
2,O=c1c2ccccc2oc2nc(C3CCCCC3)n(Cc3ccco3)c(=O)c12,50.7% (active)
3,O=C1c2ccccc2NC(c2ccc(-c3cccc(Cl)c3)o2)N1O (stereo not given),22.2%
4,C=CCn1c(SCc2c(C(=O)OC)sc(N)c2C(=O)OC)nnc1-c1ccc(Cl)cc1,57.1% (active)
5,O=C(O)c1ccc(COCC(F)(F)F)cc1,-5.4%
6,CCCc1cc(-c2n[nH]c(=S)n2Cc2ccccc2)cs1,5.4%
7,CCOc1ccc(OCC)c(NC(=O)C2CCN(S(=O)(=O)c3c(C)noc3C)CC2)c1,54.5% (active)
8,CCOC(=O)C1=C(c2ccccc2)O/C(=C(/C(=O)OC)C(F)(F)F)S1,11.1%
9,COc1cc(C2C(C#N)=C(C)NC3=C2C(=O)CC(C)(C)C3)ccc1O (stereo not given),20.5%
10,Cc1cc(C(=O)CC#N)c(C)n1CC(F)(F)F,17%
11,CCOc1ccc(NC(=O)CC2NCCNC2=O)cc1 (stereo not given),1.1%
12,CC(C)=CC(=O)Nc1nnc(-c2ccc(F)cc2)s1,4.7%
13,COc1ccc(N(CC(=O)NC(C)(C)C)C(=O)c2ccco2)cc1,-6.7%
14,COc1ccccc1N(CC(=O)N1CCCCC1)S(=O)(=O)c1ccccc1,25.2%
15,COc1cccc2cc(C(=O)N(C)C)c(=O)oc12,-22.6%
16,CCC(C)NC(=O)CSC1=Nc2ccccc2C2=NC(CCC(=O)NCc3ccco3)C(=O)N12 (stereo not given),6.1%
17,O=C(/C=C/c1cccs1)c1cc(Cl)ccc1OC(=O)N1CCOCC1,90.6% (active)
18,COc1cccc(Nc2ncccc2C(=O)O)c1,-9.2%
19,O=c1ccn(Cc2ccccc2Cl)cc1,-3%
20,O=[N+]([O-])c1ccccc1/C=N/n1c(COc2ccccc2)n[nH]c1=S,8.1%
21,O=C(Nc1ccccc1)c1nnsc1S(=O)(=O)c1ccc(Cl)cc1,19.5%
22,Cc1cc2nnc(SCC(=O)N3CCN(c4ccccc4)CC3)n2c(N)n1,-9.1%
23,CCCn1c(=NC(C)=O)c(C(=O)OCC)cc2c(=O)n3ccccc3nc21,-6.3%
24,CCCn1c(SCC(N)=O)nnc1C(C)C,-9.9%
25,CCOc1cc(N2CCOCC2)c(OCC)cc1NC(=O)COc1cccc2cccnc12,3.8%

row,SMILES,inhibition
1,O=C(CC(O)(C(F)(F)F)C(F)(F)F)Nc1ccc(Cl)c(Cl)c1,77% (active)
2,COc1ccc2[nH]c(=O)c(CN(Cc3nnnn3CCc3ccccc3)CC3CCCO3)cc2c1 (stereo not given),77.7% (active)
3,O=C1c2cccnc2C(Nc2ccc(S(=O)(=O)N3CCCCCC3)cc2)N1Cc1ccccc1 (stereo not given),40.6%
4,O=C(OCC(=O)N1CCCC1)c1ccco1,0.8%
5,CCNS(=O)(=O)c1ccc(NC(=O)Nc2cccc(OC)c2)cc1,25.1%
6,Cc1nc(C)c(-c2csc(NCCc3ccccc3)n2)s1,39.4%
7,CNC(=O)CN1C(=O)c2ccccc2S1(=O)=O,-9.3%
8,O=C(Cn1nnc(-c2ccccc2)n1)NCc1ccc2c(c1)OCO2,25.4%
9,COC(CNC(=O)Cn1ncc2ccsc2c1=O)OC,2.1%
10,CC(C)C(c1nnnn1Cc1ccccc1)N1CCC(C(N)=O)CC1 (stereo not given),10%
11,O=C(Nc1ccc2sc3ccccc3c(=O)c2c1)c1ccccc1Cl,14.5%
12,COc1ccc(C2N=C(N)N=C(N)N2c2ccccc2)cc1OC (stereo not given),57.2% (active)
13,CCOc1ccccc1NC(=O)CCN1CCN(S(=O)(=O)c2ccc(OC)cc2)CC1,68.5% (active)
14,Cc1cccc(C)c1NC(=O)CCS(=O)(=O)c1cccc2nsnc12,10.7%
15,CC(C)C(=O)Nc1cccc(NC(=S)NC(=O)C(c2ccccc2)c2ccccc2)c1,18.9%
16,CC1(C)Cc2cccc(OCC(=O)Nc3nccs3)c2O1,60.6% (active)
17,CCCN(CCC)C(=O)C1c2ccccc2Oc2ccccc21,57.1% (active)
18,CCOC(=O)C1CCc2nc3ccccc3c(=O)n21 (stereo not given),17.8%
19,COC(=O)c1cc(NC(=O)CC2C(=O)NCCN2C(=O)c2ccc(F)cc2)cc(C(=O)OC)c1 (stereo not given),8.6%
20,O=S(=O)(O)c1nc2ccccc2n1Cc1ccc(Cl)cc1Cl,11.3%
21,OC(COc1cccc2ccccc12)CN1CCN(c2ccccn2)CC1 (stereo not given),88.8% (active)
22,CCOC(=O)c1sc2nc(SC)nc(-c3ccccc3)c2c1N,6.9%
23,COc1cccc(N(CC(=O)NCCSc2ccccn2)S(C)(=O)=O)c1,53.8% (active)
24,COc1ccc(Br)cc1S(=O)(=O)N1CCN=C1C,40.3%
25,Cc1nn(CC(=O)Nc2nc3ccccc3s2)c(C)c1[N+](=O)[O-],52.2% (active)

# Reference: PubChem BioAssay AID778 (Sanford-Burnham Center for Chemical Genomics, 2007)
